± gives the standard deviation.
Test system: MILI (PIWIL2) piRISC loaded with piRNA #1 (26 nt)
Experiment: pre-steady-state target cleavage rate (min^-1); guide: piRNA #1 5'p-UGAGGUAGUAGGUUGUAUAGUAUCCA; higher = faster piRNA-guided slicing of the target
Details: auxiliary factor: 500 nM mouse GTSF1
Method in brief: (§1)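 The pre-steady-state cleavage rate came from a burst-and-steady-state fit to pooled data from three Cleave-'n-Seq trials, in which uncleaved targets were sequenced and normalised to depth and to weakly complementary targets. Each reaction held 0.1 nM transcribed, DNA-blocked target RNA library and 1 nM active affinity-purified piRISC carrying one synthetic guide, with or without 500 nM GTSF1 partner protein, in HEPES–potassium acetate buffer at 33 °C for 0–8 or 0–960 min. k3 was capped at 0.0001 min^-1.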

| Sequence | pre-steady-state target cleavage rate |
| --- | --- |
| GGAGACCUAUCUAUACAACCUAUUACCUCA | 0.0974 ± 0.01 |
| GGAGACGAUACGUAUACAACCUACUACCUCA | 0.107 ± 0.013 |
| GGAGAGGAUACUAUACAACAUACUACCUCA | 0.0488 ± 0.0058 |
| GGAGACCAUACUAUUCAACCUACUAGCUCA | 0.11 ± 0.019 |
| GGAGACCUUGCUAUACAACCUACUACCUCA | 0.114 ± 0.022 |
| GGAGAGGAUACUAAACAACCUACUACCUCA | 0.174 ± 0.012 |
| GGAGACGAUACUUUACAUCCUACUACCUCA | 0.257 ± 0.016 |
| GGAGAGGUUACUAUACAACGUACUACCUCA | 0.00751 ± 0.0028 |
| GGAGUGGAUACUAUACAACCGUACUACCUCA | 0.00369 ± 0.0022 |
| GGAGACCAUACAUACAACCUACUACCUCA | 0.119 ± 0.023 |
| GGAGUCGAUACUAUACAACCUACUUCCUCA | 0.0291 ± 0.0072 |
| GGAGACGAUACUAUACAACCUACUACCUCU [g2:g24:cont:t1U] | 0.24 ± 0.019 |
| GGAGACCUAAUAUACAACCUACUACCUCA | 0.0727 ± 0.014 |
| GGAGUGCGAUACUAUACAACCUACUACCUCA | 0.206 ± 0.013 |
| GGAGAGGAUACAAUACAACCUACUUCCUCA | 0.0281 ± 0.0083 |
| GGAGUGGAUACUAUUCAACCUACUACCUGA | 0.0817 ± 0.011 |

Test system: EfPiwi piRISC loaded with piRNA #1 (26 nt)
Experiment: pre-steady-state target cleavage rate (min^-1); auxiliary factor: 500 nM Ephydatia muelleri Gtsf1; guide: piRNA #1 5'p-UGAGGUAGUAGGUUGUAUAGUAUCCA; MIWI and MILI are mouse PIWI proteins and EfPiwi is from a freshwater sponge; tags in brackets are library labels; higher = faster piRNA-guided slicing of the target
Details: not given
Method in brief: as §1

| Sequence | pre-steady-state target cleavage rate |
| --- | --- |
| GGAGACCUUACUAUACAACCUACUACGUCA | 0.00584 ± 0.0027 |
| GGAGACGAUUCUAUACAACCUACUACCACA | 0.00382 ± 0.0024 |
| GGAGACCAUACUAUACAACCUAACUACCUCA | 0.00707 ± 0.0033 |
| GGAGACCUUACUAUACAAGCUACUACCACA | 0.00275 ± 0.0027 |
| GGAGUGCAUACUAUACAACCUACUACCUCA | 0.0787 ± 0.029 |
| GGAGACCAUACUAUACAUCGUACUACCUCA | 0.0027 ± 0.0021 |
| GGAGAGGAUACUAUACAACGCUACUACCUCA | 0.00523 ± 0.0033 |
| GGAGUGGAUACUAUACAAGCAACUACCUCA | 0.00256 ± 0.0013 |
| GGAGAGGAUACUAUAGAACCUACUACCUCA | 0.00475 ± 0.0023 |
| GGAGUGGUUACAAUACAACCUACUACCUCA | 0.00789 ± 0.0035 |
| GGAGAGGAUACUAUAUAACCUACUACCUCA | 0.109 ± 0.041 |
| GGAGACCAUACUAUACAACCUUCUACGUCA | 0.00387 ± 0.0029 |
| GGAGACCAAACUAUACAACCUACUACGUCA | 0.00503 ± 0.0027 |
| GGAGACCUAACUAUACAACCUACUACCCA | 0.00326 ± 0.0026 |
| GGAGACCAAACUAUUCAACCUACUACCUCA | 0.00445 ± 0.004 |
| GGAGACCUUACUAUACAACCUACUACUUCA | 0.0046 ± 0.003 |
| GGAGACCAUACUAUUACAACCUACUACCUCA | 0.0115 ± 0.0046 |
| GGAGAGGAUACAAUACAACCUACUACCUGA | 0.0036 ± 0.0016 |
| GGAGACCAUACUAUACACCCUACUACCUCA | 0.00656 ± 0.0021 |
| GGAGAGGAUACUCUACAACCUACUACCUCA | 0.00431 ± 0.0033 |

| Sequence | pre-steady-state target cleavage rate |
| --- | --- |
| GGAGAGGAUACUAUACAACCUACUACCUCC [g2:g25:cont:t1C] | 0.12 ± 0.046 |
| GGAGACGAUACUAUACAACCUACUUACCUCA | 0.0069 ± 0.0023 |
| GGAGACCUUACUGAUACAACCUACUACCUCA | 0.0403 ± 0.016 |
| GGAGAGGAUACUAUUCAACCUACUAGCUCA | 0.00239 ± 0.0015 |
| GGAGACCUAUCUAUACAACCUAUUACCUCA | 0.00466 ± 0.0039 |
| GGAGACGAUACGUAUACAACCUACUACCUCA | 0.00952 ± 0.0048 |
| GGAGAGGAUACUAUACAACAUACUACCUCA | 0.0063 ± 0.0023 |
| GGAGACCAUACUAUUCAACCUACUAGCUCA | 0.00459 ± 0.0044 |
| GGAGACCUUGCUAUACAACCUACUACCUCA | 0.00436 ± 0.004 |
| GGAGAGGAUACUAAACAACCUACUACCUCA | 0.00787 ± 0.0036 |
| GGAGACGAUACUUUACAUCCUACUACCUCA | 0.00465 ± 0.0027 |
| GGAGAGGUUACUAUACAACGUACUACCUCA | 0.00457 ± 0.0015 |
| GGAGUGGAUACUAUACAACCGUACUACCUCA | 0.00658 ± 0.0027 |
| GGAGACCAUACAUACAACCUACUACCUCA | 0.0126 ± 0.0066 |
| GGAGUCGAUACUAUACAACCUACUUCCUCA | 0.00362 ± 0.0021 |
| GGAGACGAUACUAUACAACCUACUACCUCU [g2:g24:cont:t1U] | 1.35 ± 0.49 |
| GGAGACCUAAUAUACAACCUACUACCUCA | 0.0061 ± 0.0043 |
| GGAGUGCGAUACUAUACAACCUACUACCUCA | 0.136 ± 0.044 |
| GGAGAGGAUACAAUACAACCUACUUCCUCA | 0.00257 ± 0.002 |
| GGAGUGGAUACUAUUCAACCUACUACCUGA | 0.00324 ± 0.0019 |

— the supplement of paper PMC10338343
